This note sets out measurements from PubChem BioAssay (Tox21).

Assay [1] concerns the target Acetylcholinesterase (Homo sapiens) (UniProt P22303). Put plainly: Acetylcholinesterase (AChE) small molecule antagonists: colormetric cell-based qHTS assay (AID 1347395). Note: nearly all actives have a fitted effect of over 30% in size. In short, it runs like this:
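Homogeneous whole-cell format. SH-SY5Y cells seeded overnight, dosed with compound (30 min, 37 C, 5% CO2), then given DTNB/acetylthiocholine cocktail for 90 min at 37 C; colorimetric signal.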

The target is the same in assay [2]. Put plainly: Acetylcholinesterase (AChE) small molecule antagonists: enzyme-based qHTS assay (AID 1347397). Note: nearly all actives have a fitted effect of over 55% in size. The settings on record: Potency: AChE enzyme activity inhibition; outcome: AChE enzyme activity inhibition. The method, boiled down: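 Compound or DMSO vehicle was pin-transferred onto recombinant human AChE (50 mU/mL as dispensed) and left 30 min at room temperature. Acetylthiocholine with DTNB then started the reaction, read colorimetrically 10 min later.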

Assay [3] has the same target. Put plainly: Acetylcholinesterase (AChE) small molecule antagonists: fluorescence cell-based qHTS assay (AID 1347398). Note: nearly all actives have a fitted effect of over 50% in size. The settings on record: Potency: AChE activity; outcome: AChE activity. The method, boiled down: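 Using neuroblastoma SH-SY5Y cells as the enzyme source, test chemicals are preincubated 30 min at 37 C; AChE-driven acetylthiocholine cleavage is then quantified by thiocholine-dependent Thiolite Green fluorescence after 40 min at room temperature.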

Unmarked numbers belong to inactive results. Records with an inconclusive call do not appear. Calls of active or inactive are those of the source. Calls come from the whole dose curve.
% is set by controls: 0 for no effect and ±100 for the full control effect.

Acetylcholinesterase (Homo sapiens), sequence (P22303 whole entry, looked up): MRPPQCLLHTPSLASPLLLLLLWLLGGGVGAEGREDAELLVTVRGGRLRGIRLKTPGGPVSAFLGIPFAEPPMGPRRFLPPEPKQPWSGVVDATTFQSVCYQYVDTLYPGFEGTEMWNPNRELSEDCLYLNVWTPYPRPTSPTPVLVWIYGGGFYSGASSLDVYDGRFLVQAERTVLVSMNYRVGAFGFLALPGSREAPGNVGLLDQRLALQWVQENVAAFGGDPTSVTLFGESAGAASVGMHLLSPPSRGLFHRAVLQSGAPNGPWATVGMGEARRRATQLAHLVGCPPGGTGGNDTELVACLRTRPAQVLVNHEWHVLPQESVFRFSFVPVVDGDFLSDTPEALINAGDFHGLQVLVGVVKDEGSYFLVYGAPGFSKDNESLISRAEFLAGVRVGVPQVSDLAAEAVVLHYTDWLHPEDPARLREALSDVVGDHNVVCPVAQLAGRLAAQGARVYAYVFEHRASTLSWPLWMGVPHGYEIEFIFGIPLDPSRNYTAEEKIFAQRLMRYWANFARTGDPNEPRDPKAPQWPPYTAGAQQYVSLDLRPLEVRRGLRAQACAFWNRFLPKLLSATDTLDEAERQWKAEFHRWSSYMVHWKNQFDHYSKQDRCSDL

With `CO[Si](CCCS)(OC)OC`, the Potency result in assay [1], in assay [2] and in assay [3] was “inactive” each time.
In the case of `CCCCN1C=CN(C)C1`, the activity, negative = inhibition in assay [1] was 0.291% [at 23.6 µM]. Further, the activity change, negative = inhibition in assay [2] is 1.48% [at 23.6 µM].
On to `O=C(O)/C=C(\CC(=O)O)C(=O)O`, for which the Potency entry in assay [1], in assay [2] and in assay [3] was “inactive” throughout.
Take `O=C1OC(=O)c2cc([N+](=O)[O-])ccc21`: the Potency entry in assay [1], in assay [2] and in assay [3] was “inactive” each time.
For `CCCCCOC(=O)CCCCC`, the Potency entry in assay [1], in assay [2] and in assay [3] was “inactive” each time.
Consider `O=S(=O)(O)c1ccc(N=Nc2c(O)ccc3ccccc23)cc1`, for which the Potency entry in assay [1] and in assay [2] was “inactive” each time.
Consider `OCC(CO)N[C@H]1C[C@](O)(CO)[C@@H](O)[C@H](O)[C@H]1O`, for which the Potency result in assay [1], in assay [2] and in assay [3] was “inactive” throughout.
Take `CC(C)(C)NSc1nc2ccccc2s1`: the Potency entry in assay [1] and in assay [2] was “inactive” in each case.
For `CC(=O)N[C@@H](CCC(=O)O)C(=O)O`, the Potency entry in assay [1], in assay [2] and in assay [3] was “inactive” each time.
With `NCCCN1CCOCC1`, the Potency result in assay [1], in assay [2] and in assay [3] was “inactive” each time.
As for `Cc1ccc(N(CCO)CCO)cc1`, the Potency entry in assay [1], in assay [2] and in assay [3] was “inactive” in each case.
Regarding `CCC(C)(CCC(C)C)C(=O)O` (centres undefined), the Potency result in assay [1] and in assay [2] was “inactive” in each case.
Consider `CCN(CC)C(=O)Nc1ccc(OCC(O)CNC(C)(C)C)c(C(C)=O)c1` (centres undefined), for which the Potency result in assay [1], in assay [2] and in assay [3] was “inactive” in each case.
As for `O=C(CC(=O)C(F)(F)F)c1ccccc1`, the Potency result in assay [1], in assay [2] and in assay [3] was “inactive” throughout.
As for `COc1ccc(OC)c(OC)c1`, the Potency result in assay [1], in assay [2] and in assay [3] was “inactive” each time.
Turning to `CCOc1ccccc1O[C@H](c1ccccc1)[C@H]1CNCCO1`, the molecule was called inactive in assay [1] and in assay [2].
As for `O=C(C(=O)c1ccco1)c1ccco1`, the Potency entry in assay [1], in assay [2] and in assay [3] was “inactive” each time.
Turning to `COc1ccc(S(=O)(=O)N2c3ccc(Cl)cc3[C@@](O)(c3ccccc3Cl)[C@H]2C(=O)N2CCC[C@@H]2C(N)=O)cc1OC`, the Potency result in assay [1], in assay [2] and in assay [3] was “inactive” throughout.
